# In the library only some 3.1% were active in any assay of this set; here they are far more common.
# IL2 activator = activators of IL-2 | IL-2 activation reporter assay, cell-based qHTS; stimulated with anti-CD3/CD4/CD28 beads; in transgenic mouse T cells | activation, % (series mostly up to about 46 µM) | actives 0.065% (n = 360,000) | AID 652025; in the data active means activation above about 50%; inconclusive means mostly about 30% to 49%
#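 Unstimulated transgenic mouse T cells; 60-min compound exposure; bead-based TCR/CD4/CD28 stimulation; 18 h culture, 37 degrees C; dual fluorescence (EGFP, DsRed) plate cytometry.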
# BRCA1 expr act = increases BRCA1 expression. Potency, µM (doses to about 46.1 µM), usual class: activators. MCF7-BRCA1-FFLuc reporter, luminescence, 48 h; response scale: scaled: vehicle 0%, 10 µM genistein 100%. actives 1.1% (n = 380,000). AID 624202; further: nearly all actives have a fitted effect of over 80% in size
#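 Luminescence from a BRCA1-driven firefly luciferase in MCF7 cells was read after 48 h compound exposure at 37 C. Data normalized against DMSO and a 10microM genistein activation control, then curve-fitted across the titration.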
# Nrf2 ARE act = activators of Nrf2 (ARE) signaling | AREc32 ARE-luciferase reporter (MCF7-derived line), luminescence, 24 h | Potency, µM (top dose mostly 46.1 µM), actives largely listed as activators | actives 0.31% (n = 410,000); further: nearly all actives have a fitted effect of over 65% in size
#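 Luminescent ARE reporter assay in AREc32_Fluc cells: overnight plating at 37 deg C, 24 hr compound incubation, Steady-Glo added, 30 min RT before reading.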
# ELG1 DNA repair = ELG1-dependent DNA repair inhibition; actives 2.3% (n = 330,000); Potency, µM (titrated, usually from 46.1 µM), usual class: inhibitors; AID 504467; HEK293T ELG1-luciferase reporter, luminescence, 16 h; DNA damage induced by 5-fluorouridine; further: nearly all actives have a fitted effect of over 55% in size
#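 Quantitative HTS, concentration-response format. 2,000 cells/well co-treated with 5-fluorouridine and compound, 16 hr in 5% CO2 at 37 °C; ONE-Glo luminescence read after 30 min.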
# A number is an active result; 0 = inactive; ? = inconclusive; - = no result shown; ! = not active in a repeat. Unless noted, the call rests on the fitted dose curve; in most records, active means well fitted curve in the direction sought with a large enough effect; inconclusive means small, poorly fitted or top-dose-only effect, or another doubt; inactive means no such curve, though single readings can be large; an effect the other way counts as inactive or inconclusive.
SMILES,IL2 activator,BRCA1 expr act,Nrf2 ARE act,ELG1 DNA repair
COc1cc2nc(CSc3nc(-c4ccc(F)cc4)cs3)[nH]c(=O)c2cc1OC,0,0,0,23µM
Cc1cccc(Cn2c(O)c(N=NC(=S)Nc3ccccc3F)c3ccccc32)c1,0,0,0,3.7µM
COc1cccc(-c2ccc(-c3noc(-c4ccccc4F)n3)c(OC)n2)c1,0,10µM,0,?
Fc1ccccc1CSc1nnc(-c2cccs2)o1,0,4µM,0,?
Cc1ccc(-c2nc(NCCCO)c3ccccc3n2)cc1,0,0,0,?
CCN(CC)S(=O)(=O)c1cc(C(=O)N=c2sccn2C)ccc1OC,0,0,0,0
COc1ccccc1CNC(=O)C1CCN(S(=O)(=O)Cc2ccccc2)CC1,-,-,0,-
CCOc1ccc(-c2noc(-c3cccnc3)n2)cc1OC,0,8.91µM,0,?
CCN(C(=O)CSc1nc2ccccc2n1CC(=O)NCc1ccc(OC)cc1)c1ccccc1,-,0,0,-
COc1ccc(CC(=O)Nc2oc(-c3ccccc3)c(-c3ccccc3)c2C#N)cc1OC,0,0,0,23µM
CN1CCN(C(=O)CCN2C(=O)/C(=C\c3ccc(Cl)cc3Cl)SC2=S)CC1,0,0,13µM,0
Nc1[nH]c(=S)nc2nnsc12,-,0,-,-
CC(=O)Oc1c(-c2ccco2)oc2ccccc2c1=O,0,0,?,?
CCC(C)(C)n1nnnc1C(c1cc2cc(C)cc(C)c2[nH]c1=O)N1CCCC1 (stereo unspecified),0,0,0,15µM
O=C(CSc1nc(-c2ccccc2)ns1)N1CCOCC1,0,4µM,0,?
COc1cc(NC(=O)CN2CCC(C)CC2)c(C)cc1[N+](=O)[O-],0,0,0,?
FC(F)(F)c1cnc(C(c2ccccn2)c2ncn[nH]2)c(Cl)c1 (stereo unspecified),0,0,0,26µM
COCc1nc(-c2ccc(-c3ccccc3)nc2OC)no1,0,10µM,0,0
Nc1nnc(SCc2cn3cc(Cl)ccc3n2)s1,0,0,0,?
Cc1cccc(C)c1Nc1c(-c2ccc(N3CCOCC3)cc2)nc2ncccn12,0,0,0,?
CC(=O)Nc1ccc(NC(=O)COc2cc(O)c3c(c2)OC(C)(C)CC3=O)cc1,0,0,0,0
O=C(c1ccc(C(=O)N2CCCc3ccccc32)s1)N1CCCc2ccccc21,0,0,0,0
Cc1ccc(C(=O)OCc2nc3ccccc3s2)o1,0,0,10µM,?
COc1ccc(C2c3c(-c4ccccc4O)n[nH]c3C(=O)N2CCc2ccc(OC)c(OC)c2)cc1 (stereo unspecified),0,0,0,2.8µM
COc1ccc(CCN=C(N)NS(=O)(=O)c2ccc(OC)cc2)cc1,0,0,0,?
SMILES,IL2 activator,BRCA1 expr act,Nrf2 ARE act,ELG1 DNA repair
CCOCCCNC(=O)c1cn(C)c2ccc(S(=O)(=O)N3CCCCC3)cc2c1=O,0,0,0,0
Cn1c(=O)c2c(nc(Oc3ccccc3)n2C)n(C)c1=O,0,0,0,16µM!
CN(C(=O)CSc1ccc2c(c1)OCCO2)c1ccccc1,0,10µM,0,?
CN1CCN(CCCNC(=O)Cn2c(-c3cccs3)cc3cc(Cl)ccc32)CC1,-,-,0,-
CCN(CC)C(=O)C(=O)Nc1ccc(F)c(Cl)c1,0,8.91µM,0,?
CC(=O)Nc1ccc(OCc2ccc3c(c2)OCO3)cc1,0,2.51µM,0,?
COc1cccc(C=C2Cc3ccccc3C2=O)c1,0,0,?,-
CCN(CC)S(=O)(=O)c1ccc(N2CCCC2)c(NC(=O)c2nn(C)c(=O)c3ccccc23)c1,0,0,0,18µM
CCCCS/C(N)=N/N=C/c1ccccc1O,0,7.9µM,0,?
CCOC(=O)c1oc2ccc(CNCCO)c(Cl)c2c1C,0,11µM,0,?
Cc1ccn2c(=O)c(C(=O)NCCc3ccc(S(N)(=O)=O)cc3)c(O)nc2c1,-,0,0,-

# Assay outcomes (PubChem)
